# Assay results published in PubChem BioAssay AID485364 (National Center for Advancing Translational Sciences (NCATS), 2010).
# In all, about 360,000 compounds went through this assay and about 11,000 (3.1%) were called active. A call without a number means that no potency is given here. Inconclusive results (about 4%) are left out. The call rests on the fitted dose curve; in most records, active means well fitted inhibition curve with a large enough effect; inconclusive means small, poorly fitted or top-dose-only effect; inactive means no such curve, though single readings can be large or run the other way. The full list was thinned out, with actives kept by preference.
# Biological target: Schistosoma mansoni thioredoxin glutathione reductase (TGR) (UniProt Q962Y6)
# Test: qHTS Assay for the Inhibitors of Schistosoma Mansoni Peroxiredoxins; further: nearly all actives have a fitted effect of over 60% in size
# Conditions: purified TGR, DTNB reduction, TNB absorbance 405 nm; series mostly up to 114 µM
# How it was run: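 Kinetic colorimetric format: TGR-catalysed, NADPH-driven DTNB reduction monitored via TNB absorbance. Enzyme dispensed at 20 nM; compound exposure 15 min at room temperature before reaction start.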
# Potency means the concentration at half of the fitted maximal effect.
row,SMILES,Potency
1,COc1cccc(CNC(=O)c2ccc3c(c2)sc2nc(-c4cccc(OC)c4)cn23)c1,inactive
2,Cc1n[nH]c(=O)c2c(NC(=O)CSc3ccccc3F)oc(C)c12,inactive
3,CCCN(C(=O)Cn1ncc2c([nH]c3ccc(C)cc32)c1=O)c1ccccc1C,inactive
4,COCCCNC(=O)C1CC(=O)N(CCc2ccc(F)cc2)C1 (stereo unspecified),inactive
5,O=C1CN(C(=O)COC(=O)C2CC(=O)N(Cc3ccco3)C2)c2ccccc2N1 (stereo unspecified),39.8 µM (active)
6,O=C(CN1C(=O)COc2ccc(S(=O)(=O)N3CCOCC3)cc21)N1CCN(c2cccc(Cl)c2)CC1,inactive
7,CCCN(C(=O)Cn1cc(S(=O)(=O)N2CCN(c3ccccc3F)CC2)c2ccccc2c1=O)c1cccc(C)c1,inactive
8,Cc1cn(C)c(CC(=O)NCc2ccccc2)c1C(=O)O,inactive
9,COc1ccc(-n2nc(C(=O)NCCc3ccc(Cl)cc3)c3c4ccccc4n(C)c3c2=O)cc1Cl,inactive
10,CCOC(=O)c1c(C)oc2nc(C)nc(N(CC(C)C)CC(C)C)c12,inactive
11,CC1CCN(C(=O)Cn2c(=O)n(-c3ccc(Cl)cc3)c(=O)c3c4c(sc32)CCC4)CC1,inactive
12,COc1cccc(CNC(=O)C2CCN(S(=O)(=O)c3ccc4c(ccn4C)c3)CC2)c1,inactive
13,Cc1cccc(NC(=O)c2nnn(CC(=O)Nc3ccc(C(C)C)cc3)c2N)c1C,inactive
14,COc1cccc(NC(=O)CCNS(=O)(=O)c2ccc3c(c2)oc(=O)n3C)c1,inactive
15,CCOc1ccc(CC(=O)NCCc2csc3nc(-c4ccccc4F)nn23)cc1,inactive
16,COc1ccc(C(=O)CC2C(=O)N(C)C(=O)N(C)C2=O)cc1,25.1 µM (active)
17,O=C(NCc1ccco1)C(c1ccncc1)N(C(=O)Cn1nnc2ccccc21)c1ccccc1 (stereo unspecified),inactive
18,O=C(Nc1ccc(OC(F)(F)F)cc1)C1CCCN(S(=O)(=O)c2ccc(Br)s2)C1 (stereo unspecified),inactive
19,CCc1ccccc1NC(=O)CSc1nc(C)c(C(=O)Nc2ccccc2)c(-c2ccc(Cl)cc2)c1C#N,inactive
20,O=C(Cc1ccccc1)NNC1CC(=O)N(c2ccc(Br)cc2)C1=O (stereo unspecified),inactive
21,Cc1cc(C)cc(NC(=O)CSc2oc(-c3ccccc3)nc2S(=O)(=O)c2ccc(Cl)cc2)c1,inactive
22,Cc1ccc(-n2ncc3c(=O)[nH]cnc32)c(C)c1,inactive
23,Cn1c(C(=O)N2CCC(C(N)=O)CC2)cc2c(=O)n(C)c3ccccc3c21,inactive
24,COc1ccc(C)cc1Nc1nc2ccccc2c2nnc(C)n12,inactive
25,CC1(C)CC(=O)C(N=Nc2ccc(S(=O)(=O)N3CCCCCC3)cc2)=C(O)C1,inactive
26,Cc1oc2cc(Br)c(O)c(Br)c2c1C(=O)c1ccccc1,15.8 µM (active)

row,SMILES,Potency
1,COc1cc(/C=N/O)cc(Br)c1OS(=O)(=O)c1ccc(C)cc1,inactive
2,Clc1cc(-c2ccc(/C=N/n3cnnc3)o2)ccc1Br,inactive
3,O=c1[nH]c2ccccc2n2c(-c3ccccc3)nnc12,0.1 µM (active)
4,Cc1cnc(CN(C)C(=O)CC2C(=O)NCCN2Cc2cccc(F)c2F)[nH]1 (stereo unspecified),inactive
5,COC(=O)CN1C(=S)N(c2ccccc2)C(=O)C1CC(=O)Nc1ccc(Cl)cc1 (stereo unspecified),inactive
6,Cc1cc(C(=O)CCl)c(C)n1CC1COc2ccccc2O1 (stereo unspecified),10 µM (active)
7,COc1ccc(CCNC(=O)CCCCn2c(=O)c3ccccc3n(Cc3ccccc3C)c2=O)cc1OC,inactive
8,Cc1c(Cl)cccc1NC(=O)c1noc2c1CCCC2,inactive
9,COc1ccccc1OCC(=O)O/N=C(\N)c1ccccn1,inactive
10,O=C1NC(=O)N(Cc2ccco2)C(=O)/C1=C\c1cccn1CCOc1ccccc1,11.2 µM (active)
11,O=C(Cn1cc(SCc2cccc(Cl)c2)c2ccccc21)N1CCCCC1,inactive
12,COc1ccc(OC)c(NC(=O)/C=C/c2ccc(C)o2)c1,50.1 µM (active)
13,Cc1[nH][nH]c(=O)c1C(c1ccc(-c2ccc(Cl)cc2)o1)c1c(C)[nH][nH]c1=O,25.1 µM (active)
14,Cc1nnc(SCC(N)=O)n1CC1CCCO1 (stereo unspecified),inactive
15,O=C1C(=O)N(CC2COc3ccccc3O2)c2ccccc21 (stereo unspecified),inactive
16,COc1ccc(NC(=O)CSc2nc3ccccc3n2CC(=O)N2CCCCC2C)cc1 (stereo unspecified),inactive
17,Cc1cc(C)c2[nH]c(=O)c(C(c3nnnn3Cc3ccc4c(c3)OCO4)N3CCCC3)cc2c1 (stereo unspecified),15.8 µM (active)
18,CCOc1c(CNCc2ccc(C(=O)O)cc2)cccc1OC,inactive
19,O=C(c1ccc2c(c1)N(Cc1ccc(Cl)cc1)C(=O)c1ccccc1S2(=O)=O)N1CCCCC1,inactive
20,O=C(Nc1nc2c(s1)CCCC2)c1ccccc1F,inactive
21,O=C(CSCc1ccccc1)Nc1ccccc1,inactive
22,COc1ccc(OC)c(-n2nnc(-c3nc(-c4cc(OC)c(OC)c(OC)c4)no3)c2C)c1,inactive
23,CCOC(=O)c1[nH]c(C)c(CCC(=O)N2CCN(c3ccccc3)CC2)c1C,inactive
24,O=C(O)C1=C[C@H](c2cccs2)C[C@H](OCCCCO)O1,39.8 µM (active)
25,CCC(C)c1ccc(O)c(/C=N/O)c1 (stereo unspecified),inactive
26,CC1C(=O)Nc2ccc(S(=O)(=O)N3CCN(c4ccccc4F)CC3)cc2NC1=O (stereo unspecified),inactive

row,SMILES,Potency
1,O=C(NNC(=O)c1ccc(-n2cncn2)c([N+](=O)[O-])c1)c1ccccc1,inactive
2,Cc1cccc(CSc2ccc(-c3cccs3)nn2)c1,inactive
3,COc1ccc(C(=O)c2oc3ccccc3c2NC(=O)COc2cccc(C)c2)cc1,inactive
4,CSc1nc(-c2ccco2)nn1C(=O)c1ccccc1Cl,7.08 µM (active)
5,CCOC(=O)c1ccccc1NC(=O)CCc1c(C)nc2c(c1C)c(=O)n(C)c(=O)n2C,inactive
6,c1ccc(CSc2nnc(-c3ccco3)c(-c3ccco3)n2)cc1,2.82 µM (active)
7,CCc1cc(=O)oc2c(C)c(OCC(=O)NCCN3CCOCC3)ccc12,inactive
8,CC(C)N(C(=O)CN1CCN(S(=O)(=O)c2ccc(Br)s2)CC1)C(C)C,inactive
9,CS(=O)(=O)Nc1cccc(C2=NN(S(=O)(=O)c3ccccc3)C(c3cccs3)C2)c1 (stereo unspecified),inactive
10,COc1cc(C(=O)N2CCN(C(=O)COc3cccc(C)c3)CC2)cc(OC)c1OC,inactive
11,CN1CCN(c2oc(-c3ccc(COc4ccc(Cl)cc4)o3)nc2C#N)CC1,inactive
12,CC1CCN(S(=O)(=O)c2ccc3c(ccn3CCC(=O)NCc3ccc(N(C)C)cc3)c2)CC1,inactive
13,O=C(O)c1ccc(NC(=O)c2ccc(COc3ccc(Cl)cc3)o2)cc1,inactive
14,CCC(c1nnnn1C1CCCC1)N(Cc1cccs1)Cc1cc2cccc(C)c2[nH]c1=O (stereo unspecified),inactive
15,Cc1ccc(/C=C/C(=O)Nc2cc(S(=O)(=O)N3CCCCCC3)ccc2OCC(F)(F)F)o1,inactive
16,CCOC(=O)c1cccc(NS(=O)(=O)c2cn(C)c(C)n2)c1,inactive
17,Cc1ccc2c(c1)N(C(=O)Nc1ccc(Br)cc1F)CCO2,inactive
18,Cc1ccc(S(=O)(=O)N(Cc2nc(-c3ccc(Cl)cc3)no2)C2CCCCC2)cc1,inactive
19,CSc1ccccc1NC(=O)COC(=O)CCCOc1ccc(C)cc1,inactive
20,CC(=O)Nc1cccc(NC(=O)CSc2cn(CC(=O)N3CCCC3)c3ccccc23)c1,inactive
21,COc1ccc(N2CCN(C(=O)c3c(C)oc4nc(C)nc(N5CCCC5)c34)CC2)cc1,inactive
22,Fc1ccc(-c2ccc(-c3nn4c(-c5ccco5)nnc4s3)o2)cc1,50.1 µM (active)
23,CCc1ccc(NC(=O)N2CCN(C(=O)c3nsc4ccccc34)CC2)cc1,inactive
24,Cc1oc2c(c1C(=O)Nc1ccc(F)c(F)c1)C1=NCCN1C=N2,inactive
25,Cc1ccc(OCC(=O)OCc2cc(=O)n3nc(C4CC4)sc3n2)cc1,inactive
26,O=C(CSc1ccc(-c2ccco2)nn1)Nc1cccc(F)c1,10 µM (active)

row,SMILES,Potency
1,COC(=O)c1cccc(Cn2nnc3sc4c(c3c2=O)CCC(C(C)(C)C)C4)c1 (stereo unspecified),inactive
2,CCCCNC(=O)CSc1nc2cc3c(cc2c(=O)n1CCCCCC(=O)NCc1ccc2c(c1)OCO2)OCO3,inactive
3,O=C(O)CCC(=O)N(Cc1cccs1)Cc1cccs1,inactive
4,Cn1c2ccc(F)cc2c2nnc(NN)nc21,50.1 µM (active)
5,Cc1c(NC(=S)Nc2ccccc2)c(=O)n(-c2ccccc2)n1C,inactive
6,Cc1cccc(N2CCN(C(=O)c3ccc(Nc4nc5ccccc5n5nnnc45)cc3)CC2)c1C,inactive
7,CCN1C(=O)[C@@H]2[C@@H](c3ccc(-c4cccc(Cl)c4)cc3)N3CCC[C@@]3(C(=O)OC)[C@@H]2C1=O,22.4 µM (active)
8,COc1cccc(C(=O)NCC(=O)OCc2cc(=O)n3ccsc3n2)c1,inactive
9,O=C(c1ccc2c(c1)N(Cc1ccccc1)C(=O)c1ccccc1S2(=O)=O)N1CCC(Cc2ccccc2)CC1,inactive
10,CCOC(=O)C(=CNc1cccc(C)n1)C(=O)OCC,inactive
11,COc1ccc(-n2ccn(CC(=O)Nc3ccc(C)c(C)c3)c(=O)c2=O)cc1OC,inactive
12,Cc1ccc(S(=O)(=O)c2nc(-c3cccs3)oc2N2CCCCC2)cc1,inactive
13,CCc1cccc(NC(=O)c2cc(-c3ccccc3)n[nH]2)c1,inactive
14,CCCCN=C1N/C(=C\c2ccco2)C(=O)N1c1ccccc1,20 µM (active)
15,Brc1ccc(C2=CC(c3ccco3)n3ncnc3N2)cc1 (stereo unspecified),17.8 µM (active)
16,Cc1ccc(-n2ncc3c(=O)n(Cc4cccc(C(F)(F)F)c4)cnc32)cc1C,inactive
17,COc1cc(-c2noc(-c3ccc(N4CCCC4)c([N+](=O)[O-])c3)n2)cc(OC)c1OC,inactive
18,COc1ccc(C(=O)NCc2nnc(SCCOc3ccccc3)n2C)cc1,inactive
19,CCN(CC)c1ccc(NC(=O)CN2C(=O)c3cccnc3Oc3ccc(Cl)cc32)c(C)c1,inactive
20,CC1(C)CCSC(/C=C/c2ccccc2)=N1,17.8 µM (active)
21,COc1cc(/C=C2/C(=O)NN(c3ccc(F)cc3)C2=O)cc([N+](=O)[O-])c1O,inactive
22,Cc1ccc(S(=O)(=O)c2cn(Cc3ccccc3)c3cc(N4CCCC4)c(F)cc3c2=O)c(C)c1,inactive
23,COc1ccc(C)cc1N(C)C(=O)c1c(C)oc2ncnc(N3CCOCC3)c12,inactive
